High-throughput results deposited in PubChem BioAssay by National Center for Advancing Translational Sciences (NCATS).
Hits are enriched below; roughly 15% of the tested compounds scored in any of these assays.
Gal4-VP16 FLuc = Gal4-VP16 reporter inhibition counter-screen; Drosophila S2 Gal4-VP16 UAS-luciferase, luminescence, 20 h; Potency, µM (doses to about 53.6 µM), inactives show top-dose activity, negative = inhibition, actives largely listed as inhibitors; 310,000 compounds, 3.5% hits;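 further: Gal4-VP16 expression switched on by copper sulfate through the metallothionein promoter; nearly all actives have a fitted effect of over 50% in size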
TDP1 cell CPT = DT40-hTDP1 cell growth loss with CPT | chicken DT40 Tdp1-/-;hTDP1 cells + 20 nM CPT, ATP luminescence, 48 h | Potency, µM (highest dose often 46.2 µM), for inactives: top-dose activity change, negative = growth inhibition, actives largely listed as inhibitors | 420,000 compounds, 12% hits; further: nearly all actives have a fitted effect of over 55% in size
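Chicken DT40 Tdp1-/- cells stably complemented with human TDP1 were seeded at 400 cells/well in medium containing 20 nM camptothecin, exposed to pin-transferred compounds, and grown at 37 °C for at least 48 hr. Viability was read as ATP luminescence.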
TDP1 cell noCPT = qHTS for Inhibitors of human tyrosyl-DNA phosphodiesterase 1 (TDP1): qHTS in cells in absence of CPT | DT40 Tdp1-/- hTDP1 cells, no CPT, ATP luminescence, 48 h | Potency, µM (titrated, usually from 46.2 µM), inactives show at the highest dose activity change, negative = growth inhibition, actives largely listed as inhibitors | 420,000 compounds, 15% hits | AID 686978, 2013; further: nearly all actives have a fitted effect of over 55% in size
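Chicken DT40 Tdp1-/- cells complemented with human TDP1, screened without camptothecin (DMSO vehicle only), 400 cells/well. Compounds pin-transferred, cells incubated at 37 °C for at least 48 hr. Growth read as ATP-dependent luminescence (CellTiter-Glo, 30 min at RT).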
12-LOX inh = ALOX12 (human) lipoxygenase inhibition; purified 12hLO, xylenol orange hydroperoxide absorbance; Potency, µM (top dose mostly 108 µM), without a hit: at the top dose activity change, negative = inhibition, hits mostly inhibitors; 580,000 compounds, 1.1% hits; AID 1671190
Target sequence (P18054 whole entry, looked up): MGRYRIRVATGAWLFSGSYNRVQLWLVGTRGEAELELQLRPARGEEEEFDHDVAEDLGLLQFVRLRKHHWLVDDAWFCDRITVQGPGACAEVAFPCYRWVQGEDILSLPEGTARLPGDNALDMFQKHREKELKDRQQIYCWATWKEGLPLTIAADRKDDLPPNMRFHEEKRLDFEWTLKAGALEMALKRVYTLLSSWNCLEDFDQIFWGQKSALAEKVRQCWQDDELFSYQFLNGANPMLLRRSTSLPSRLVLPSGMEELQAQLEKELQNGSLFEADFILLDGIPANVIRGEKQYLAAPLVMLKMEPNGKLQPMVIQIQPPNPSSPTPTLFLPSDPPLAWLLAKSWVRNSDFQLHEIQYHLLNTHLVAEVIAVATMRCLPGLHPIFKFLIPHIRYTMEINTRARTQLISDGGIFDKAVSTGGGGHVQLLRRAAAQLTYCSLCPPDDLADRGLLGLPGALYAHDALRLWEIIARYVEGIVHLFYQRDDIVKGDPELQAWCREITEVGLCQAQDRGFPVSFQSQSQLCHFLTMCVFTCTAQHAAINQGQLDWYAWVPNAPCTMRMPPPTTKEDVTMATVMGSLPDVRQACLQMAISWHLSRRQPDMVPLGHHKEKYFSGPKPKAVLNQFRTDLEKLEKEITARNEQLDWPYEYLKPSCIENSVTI
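Purified human 12hLO at 150 nM in 25 mM Hepes, 0.01% Triton X-100, pH 7.0, preincubated 15 min at room temperature with compound. Reaction started with 40 uM arachidonic acid, 30 min at room temperature. Hydroperoxide measured by Fe-xylenol orange, 573/405 nm absorbance ratio.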
RORgamma inh = inhibitors of mouse ROR gamma transcriptional activity; Drosophila S2 Gal4-RORgamma UAS-luciferase reporter, 20 h; Potency, µM (series often up to 53.6 µM), for the others: at the top dose activity change, negative = inhibition, usual class: inhibitors; 310,000 compounds, 5.4% hits; AID 2551; further: nearly all actives have a fitted effect of over 60% in size
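Drosophila S2 cells stably expressing Gal4-DBD/mouse RORγ fusion under metallothionein promoter plus UAS-luciferase; compound 1 h, then 700 uM CuSO4 induction for 20 h at ambient temperature; inhibition read as reduced luminescence.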
ELG1 repair inh = ELG1-dependent DNA repair inhibition. HEK293T ELG1-luciferase reporter, luminescence, 16 h; DNA damage induced by 5-fluorouridine. Potency, µM (top dose mostly 46.1 µM), without a hit: at the top dose activity change, negative = inhibition, most hits filed as inhibitors. 330,000 compounds, 2.3% hits. AID 504467; further: nearly all actives have a fitted effect of over 55% in size
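DMSO vehicle served as the neutral condition. Each well held 2,000 cells given 5-fluorouridine plus compound; after 16 hr at 37 °C/5% CO2, ONE-Glo was added and luciferase measured 30 min later.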
* = called active by the depositor; ? = inconclusive; . = no result shown; [ ] = remark or other dose. The call rests on the fitted dose curve; in most records, active means well fitted curve in the direction sought with a large enough effect; inconclusive means small, poorly fitted or top-dose-only effect, or another doubt; inactive means no such curve, though single readings can be large; an effect the other way counts as inactive or inconclusive. On the % scale 0 is the no-effect control and ±100 the full control effect; potency means the concentration at half of the fitted maximal effect.

SMILES	Gal4-VP16 FLuc	TDP1 cell CPT	TDP1 cell noCPT	12-LOX inh	RORgamma inh	ELG1 repair inh
COc1cc(C(=O)NCC(c2cccnc2)N2CCc3ccccc3C2)cc(OC)c1OC (stereo not drawn)	.	?	?	2%	.	.
CN(C)c1ccc(CC(=O)N2CCCC(c3cc(C(=O)Nc4ccc(F)c(Cl)c4)no3)C2)cc1 (stereo not drawn)	.	16µM*	23µM*	-16%	.	.
CS(=O)(=O)N1CCc2cc(-c3csc(NC(=O)Cc4ccccc4)n3)ccc21	-9%	?	?	-29%	?	18µM*
CCOC(=O)N1CCN(Cc2nc3cc(NC(=O)CC(C)C)ccc3n2C)CC1	0%	-23%	?	-12%	3%	-24%
COC(=O)Nc1nc(-c2ccccc2)c(C(=O)c2ccccc2)s1	0%	0.82µM*	0.65µM*	10%	-5%	5%
CN1C(=O)C(O)(CC(=O)c2ccccn2)c2cc(Br)ccc21 (stereo not drawn)	0%	5.8µM*	5.2µM*	?	-3%	1%
CCc1ccc(C(=O)/C=C/c2cnn(C)c2C)s1	8.9µM*	?	-23%	-26%	5.6µM*	?
COCCCNCCCCOc1ccc(Br)cc1C	8%	?	23µM*	?	-35%	9%
Cc1ccc(C(C)C)c(OCCNC(=S)Nc2cccc3ccccc23)c1	3.2µM*	14µM*	13µM*	?	1.3µM*	-14%
Cc1cccc(CSc2ncc(CO)n2Cc2ccc(F)cc2)c1	.	21µM*	16µM*	?	.	.
CCN(CC)CCNC(=O)c1ccc2c(c1)sc1nc(-c3ccc(F)cc3)cn12	.	5.8µM*	3.3µM*	?	.	.
Cc1ccccc1-c1cc(C(=O)NCc2cccc(C(F)(F)F)c2)nn1CC1CC(c2cccc([N+](=O)[O-])c2)=NO1 (stereo not drawn)	.	?	23µM*	1%	.	-7%
CNc1cccc2c1C(=O)c1ccccc1C2=O	-4%	-23%	?	-1%	-22%	?
Cc1ccc(N2CCN(S(=O)(=O)c3nnc(NC(=O)c4cccc(F)c4)s3)CC2)cc1	.	18µM*	15µM*	-23%	.	.
NC(=O)COc1cccc(C(=O)N2C[C@H](CO)C[C@H](CN3CCCC3)C2)c1	.	.	.	60%	.	.
Cc1ccccc1Cn1cc(NC(=O)c2cc(C(C)C)on2)cn1	.	.	.	13%	.	.
COc1ccccc1-c1ccnc(-c2nnc(C)n2Cc2ccccc2)c1	.	.	.	49%[176 µM]	.	.
CC(C)(C)C(NCC(=O)NC(C)(C#N)C1CC1)c1cccs1 (stereo not drawn)	.	.	.	-6%	.	.
COc1cc(NC(=O)CSc2nc3nc(C)c(Cc4ccccc4Cl)c(C)n3n2)cc(OC)c1	.	?	?	-30%	.	.
COc1ccc(NS(=O)(=O)c2cccc(C(=O)N3CCN(C(=O)c4ccco4)CC3)c2)cc1	.	9.2µM*	-27%	351%	.	?
CC(C)=CCn1c(-c2ccccc2Cl)cn2cc(C(=O)NCCCO)nc2c1=O	.	.	.	56%	.	.
CN1C[C@@H]2CCCN3CCC[C@@H]([C@H]23)[C@H]1CCCC(=O)NCC1CC1	.	.	.	25%	.	.
NC1=CC(=O)c2cccc3cccc1c23	22µM*	.	.	.	11µM*	-22%
CCC(C)c1ccc(OCCn2cc(/C=N/NC(=O)CSc3nnc(C)s3)c3ccccc32)cc1 (stereo not drawn)	22µM*	?	?	0%	?	-21%
COc1ccc([C@H]2C[C@@H](n3cc(-c4ccc(F)cc4)nn3)[C@H](O)CN2C(=O)C2CCCCC2)cc1	.	?	8.2µM*	3%	.	.
SMILES	Gal4-VP16 FLuc	TDP1 cell CPT	TDP1 cell noCPT	12-LOX inh	RORgamma inh	ELG1 repair inh
CC(C)N1CC2(CC(c3ccccc3F)=NO2)CN1C(=O)c1ccco1 (stereo not drawn)	.	-2%	-9%	0%	.	.
Clc1ccc(Cn2c(CN3CCOCC3)nc3ccccc32)c(Cl)c1	.	.	.	25%	.	.
COc1cc2ncc(S(=O)(=O)c3ccccc3)c(N3CCCC(C)C3)c2cc1OC (stereo not drawn)	7%	?	12µM*	?	?	18µM*
Cc1ccc(NC(=O)CSC2=C(C#N)C(c3ccco3)C3=C(CCCC3=O)N2)cc1 (stereo not drawn)	-19%	-24%	?	-28%	10%	?
Cc1cccc(C)c1-n1ncc(C(=O)NCCN2CCOCC2)c1C1CCN(C(=O)OC(C)(C)C)CC1	.	-30%	-9%	-2%	.	.
Cc1cccc(C)c1OCCn1c(C2CC(=O)N(c3cccc(Cl)c3)C2)nc2ccccc21 (stereo not drawn)	.	16µM*	13µM*	-19%	.	.
CCn1c(=O)c2sccc2n(CC(=O)N(C)c2ccccc2)c1=O	.	.	.	6%	.	.
O=C(O)c1ccccc1C(=O)Nc1ccc(-n2ccc(C(F)(F)F)n2)cc1	-1%	0%	-11%	13%	26%	-3%
Cc1cc(OCC(=O)NC2CC(C)(C)NC(C)(C)C2)c(C)cc1Br	-7%	?	13µM*	-1%	1%	2%
COc1ccc(NC(=O)N(Cc2nnc3n2CCCCC3)c2ccc(C)cc2C)cc1	.	.	.	9%	.	.
Fc1ccccc1-c1ccc(CNc2ncn[nH]2)o1	.	.	.	6%	.	.
COc1cc(OC)c(NC(=O)CCn2cnc3onc(-c4ccc(F)cc4)c3c2=O)cc1Cl	.	12µM*	2.1µM*	-13%	.	.
COc1cc(Cl)cc2cc(C(=O)N3CCOCC3)c(=O)oc12	.	.	.	3%	.	.
COc1ccc(C(=O)NCC(=O)OCc2c(Cl)cccc2Cl)cc1OC	.	?	15µM*	-15%	.	3%
COc1ccc2c(c1)c1c(c(=O)n(-c3ccc(C)cc3)c(=O)n1CC(=O)NCc1ccc(C)cc1)n2C	.	7.3µM*	6.5µM*	0%	.	.
Cc1ccc(-c2nnc(N3CCOCC3)c3ccccc23)cc1S(N)(=O)=O	.	-13%	-2%	139%	.	.
